The values that follow come from PubChem BioAssay (NCI).

Test systems include BT-549 breast; MDA-MB-435 melanoma; SW-620 colon; MCF7 breast; HCT-116 colon; HCC-2998 colon; KM12 colon.
Common to all, as to test: NCI-60 one-dose screen, 48 h (100 = growth as untreated, 0 = no growth, -100 = all killed)
What all share (conditions): 10 µM unless noted

The structures appear in SMILES notation. The panel holds about 83,000 compounds, 20% with a hit somewhere; the sample as a whole holds those more often.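 Plates (96-well) were seeded with cells, treated with compound at one concentration, and incubated for 48 hours before percent growth was determined.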 Unmarked numbers belong to inactive results. Calls of active or inactive are those of the source. The calls were made as follows: active = growth percent below 10; inactive = the rest.

Consider `Cc1cnc(Nc2ccc(OCCN3CCCC3)cc2)nc1NCc1ccco1`, for which the growth was 78.2% in the assay on BT-549 breast; 84.1% in the assay with MDA-MB-435 melanoma; 67.5% with SW-620 colon; 50.8% in the assay with MCF7 breast; 40.5% with HCT-116 colon; 87% in the assay on HCC-2998 colon. In addition, the growth in the assay with KM12 colon was 22.7%.

On to `CCOc1cc(C2C(Cl)C(=O)N2n2cnnc2)ccc1O` (configuration not stated), for which the growth with BT-549 breast was 93%; in the assay with MDA-MB-435 melanoma it was 96.2%; with SW-620 colon it was 97.2%; with MCF7 breast, 97.5%; in the assay on HCT-116 colon it was 93.3%; in the assay with KM12 colon it was 99.1%.

On to `CCCc1nc2ccccn2c1Nc1ccc(C(=O)NO)cc1`, for which the growth in the assay on BT-549 breast is 98.1%; with MDA-MB-435 melanoma it was 90.2%; with SW-620 colon, 86.3%; in the assay on MCF7 breast it was 79.6%; in the assay with HCT-116 colon it was 85.4%; with HCC-2998 colon, 91.4%. The growth in the assay with KM12 colon is 97.1%.

For the compound `N#Cc1cccc(-c2nc3ccccn3c2NCCN2CCOCC2)c1`, the growth in the assay on BT-549 breast was 93.3%; with MDA-MB-435 melanoma, 102%; in the assay with SW-620 colon, 95.5%; with MCF7 breast, 90.4%; in the assay with HCT-116 colon it was 89.9%; in the assay on HCC-2998 colon it was 96.1%. Besides, the growth in the assay with KM12 colon is 88.6%.

Consider `COc1cc(NC(=O)c2cccc(-c3cc(=O)c4c(O)c(OC)c(OC)cc4o3)c2)cc(OC)c1OC`, for which the growth in the assay on BT-549 breast was 7% (active); in the assay with MDA-MB-435 melanoma, 65.4%; in the assay on SW-620 colon it was 73.3%; in the assay on MCF7 breast, 49.4%; in the assay with HCT-116 colon, 44.8%; with HCC-2998 colon it was 66%. In the assay with KM12 colon, the growth is 53.9%.

As to `c1ccc2c(c1)ncn2-c1nc2ccccc2n2c1nc1ccccc12`, the growth in the assay on BT-549 breast was 91.6%; in the assay with MDA-MB-435 melanoma, 102%; in the assay with SW-620 colon, 78.4%; with MCF7 breast, 7.93% (active); in the assay with HCT-116 colon, 67.2%; in the assay with HCC-2998 colon, 20.5%. Besides, in the assay on KM12 colon, the growth was 47.7%.

As for `Nc1ccc(S(=O)(=O)Nc2ccsc2-c2nc(-c3ccccc3)no2)cc1`, the growth was 59% in the assay on BT-549 breast; 3.96% (active) in the assay on MDA-MB-435 melanoma; 29.8% in the assay on SW-620 colon; 55.9% in the assay with MCF7 breast; 38.4% with HCT-116 colon; 79.4% with HCC-2998 colon. In the assay on KM12 colon, the growth was 33.6%.

Regarding `Cc1cc(N(CCCNc2ccnc3cc(Cl)ccc23)Cc2ccccn2)nc(N2CCCC2)n1`, the growth in the assay on BT-549 breast was 91.7%; in the assay on MDA-MB-435 melanoma, 86.7%; in the assay with SW-620 colon, 70.5%; in the assay with MCF7 breast, 56.9%; in the assay on HCT-116 colon, 50.3%; in the assay on HCC-2998 colon, 89.2%. Besides, in the assay on KM12 colon, the growth was 82.8%.

In the case of `C[C@]12CCC(=O)C[C@H]1CC[C@@H]1[C@@H]2CC[C@@]2(C)[C@H]1CC[C@]2(O)C(=O)CO`, the growth is 105% in the assay with BT-549 breast; 102% in the assay on MDA-MB-435 melanoma; 108% with SW-620 colon; 91.1% in the assay on MCF7 breast; 110% with HCT-116 colon; 110% in the assay on KM12 colon.

For the compound `CC(C)(C)Nc1c(-c2c3ccccc3cc3ccccc23)nc2ccccn12`, the growth in the assay on BT-549 breast is 92.1%; in the assay on MDA-MB-435 melanoma it was 90.1%; in the assay on SW-620 colon it was 67.3%; in the assay with MCF7 breast it was 74.2%; in the assay on HCT-116 colon, 46.2%; in the assay with HCC-2998 colon it was 86%. In addition, in the assay with KM12 colon, the growth is 61.4%.

Turning to `CCn1nc(C#Cc2c(C)ccc3c(Nc4ccc(Cl)cc4)nccc23)c2c(N)ncnc21`, the growth was 10.5% with BT-549 breast; -26.3% (active) in the assay with MDA-MB-435 melanoma; 25% in the assay on SW-620 colon; 6.61% (active) with MCF7 breast; 6.73% (active) in the assay with HCT-116 colon; 31.6% in the assay with HCC-2998 colon. The growth in the assay on KM12 colon is 14.2%.

In the case of `Oc1ccccc1-c1nc2ccccn2c1NCCN1CCOCC1`, the growth in the assay on BT-549 breast was 99.2%; in the assay on MDA-MB-435 melanoma, 102%; in the assay on SW-620 colon it was 94.8%; with MCF7 breast, 96.7%; in the assay on HCT-116 colon, 93.9%; with HCC-2998 colon it was 101%. The growth with KM12 colon was 91.2%.

In the case of `CCN(CC)N=Nc1nn(C(=O)Nc2ccc(Cc3ccccc3)cc2)c2ccc(Cl)cc12`, the growth in the assay on BT-549 breast is 84.1%; with MDA-MB-435 melanoma, 43%; in the assay with SW-620 colon, 44.4%; with MCF7 breast, 40.4%; with HCT-116 colon it was 44%; in the assay with HCC-2998 colon it was 43.2%. Moreover, the growth in the assay on KM12 colon is 56.6%.

For `C=C1C(=O)O[C@H]2[C@H]1CC/C(COC(=O)NCc1ccc(Cn3c(=O)sn(CCCCl)c3=O)cc1)=C\CC[C@@]1(C)O[C@@H]21`, the growth in the assay on BT-549 breast was 51.8%; with MDA-MB-435 melanoma, 26.8%; in the assay with SW-620 colon, -51.9% (active); in the assay with MCF7 breast, 5.59% (active); with HCT-116 colon it was -63.6% (active); in the assay on HCC-2998 colon, 91.4%. The growth with KM12 colon is 77.7%.

Take `N#C/C=C(\c1ccc([N+](=O)[O-])cc1)n1nnc2cc(Cl)c(Cl)cc21`: the growth is 33.7% in the assay on BT-549 breast; 7.64% (active) in the assay with MDA-MB-435 melanoma; -34.8% (active) in the assay with SW-620 colon; 1.7% (active) with MCF7 breast; -52.7% (active) with HCT-116 colon; -81.1% (active) in the assay on KM12 colon.
